In PubChem BioAssay (NCI):
Compounds without any hit were thinned out: in the full panel of roughly 83,000, 20% have a hit.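 Treatment: one concentration, 48 hours, 96-well format. Scoring: percent growth, with anything below 10 considered active.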 Unmarked numbers belong to inactive results. Activity calls are given as the source filed them.

Tested on: SR leukemia
Test: NCI-60 one-dose screen, 48 h (100 = growth as untreated, 0 = no growth, -100 = all killed)
Conditions: 10 µM unless noted

SMILES | growth
CC(C)(C)c1ccc2oc(=O)n(SC(Cl)(Cl)Cl)c2c1 | 92.3%
COc1ccc2nc(-c3ccc(Cl)cc3)cc(-c3nnc(SC/C(=N/O)c4ccccc4)o3)c2c1 | 7.97% (active)
CCOC(=O)c1c(-c2ccc(O)cc2)c(C#N)c2c(C#N)c(N)nn2c1N | 22.3%
C=CCn1c(SCC(=O)Nc2ccc(C(=O)/C=C/c3cc(OC)c(OC)c(OC)c3)cc2)nnc1-c1ccc(Cl)cc1 | 3.83% (active)
CCOC(=O)c1ccc(Nc2ncnc3ccc(NC(=O)c4ccccc4)cc23)cc1 | 73.8%
CCOC(=O)c1cnn(-c2nc(-c3ccc(F)cc3)c(C#N)c(N3CCOCC3)n2)c1N | 81.9%
CSc1nc(-c2ccc(F)cc2)c(C#N)c(N2CCOCC2)n1 | 85.9%
c1ccc(Sc2ncccn2)nc1 | 95.5%
COc1ccc(/C=C/C(=O)/C=C(/C=C/c2ccc(OC)c(OC)c2)OB(F)F)cc1OC | 0.197% (active)
Cc1cccc(NC(=O)c2sc3nc4c(cc3c2N)CN(Cc2ccccc2)CC4)c1C | 25.5%
Nc1c(C(=O)Nc2cccc3ccccc23)sc2nc3c(cc12)CCCCCC3 | 19.1%
O=C1c2ccccc2C(=O)c2c1oc1c2c(=O)[nH]c2ccccc21 | 43.8%
C=CCn1c(CN2CCN(c3cc4c(cc3F)c(=O)c(C(=O)O)cn4C3CC3)CC2)n[nH]c1=S | 99.1%
COc1cccc2c1-c1ccccc1C2=O | 40.4%
COc1ccc2cc(/C=C3\N=C(c4cc(OC)c(OC)c(OC)c4)OC3=O)c(OC)nc2c1 | 95.8%
